Results: PubChem BioAssay AID1851 (National Center for Advancing Translational Sciences (NCATS), 2009)
The whole screen tested about 16,000 compounds, of which about 2,600 (16%) were called active. Inconclusive results (about 20%) are left out. Only a selection was taken, and actives are over-represented in it overall. Unmarked numbers belong to inactive results. Calls come from the whole dose curve; as a rule, active = well fitted curve in the direction sought with a large enough effect; inconclusive = small, poorly fitted or top-dose-only effect, or effect the other way; inactive = no such curve, though single readings can be large or run the other way.

molecular target: Cytochrome P450 2D6 (Homo sapiens) (UniProt P10635); test: Cytochrome panel assay with activity outcomes; settings: recombinant CYP, pro-luciferin dealkylation, luminescence, p450-cyp2d6; series mostly up to 57.1 µM
% is set by controls: 0 for no effect and ±100 for the full control effect.

Chain of Cytochrome P450 2D6 (Homo sapiens) (P10635 whole entry, looked up): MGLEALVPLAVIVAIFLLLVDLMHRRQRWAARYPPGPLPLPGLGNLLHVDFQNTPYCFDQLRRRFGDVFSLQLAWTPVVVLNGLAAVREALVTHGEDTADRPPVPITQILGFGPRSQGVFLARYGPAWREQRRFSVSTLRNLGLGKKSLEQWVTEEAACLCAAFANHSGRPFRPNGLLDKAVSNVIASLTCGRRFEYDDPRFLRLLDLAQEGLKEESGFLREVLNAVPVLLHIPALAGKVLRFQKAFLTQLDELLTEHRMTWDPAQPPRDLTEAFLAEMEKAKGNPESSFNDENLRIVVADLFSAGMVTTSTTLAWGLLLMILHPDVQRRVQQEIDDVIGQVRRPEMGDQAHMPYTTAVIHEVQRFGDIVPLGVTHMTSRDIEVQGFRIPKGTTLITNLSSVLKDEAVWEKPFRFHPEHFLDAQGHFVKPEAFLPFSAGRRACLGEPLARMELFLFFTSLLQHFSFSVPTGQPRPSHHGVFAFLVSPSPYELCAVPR

Compound	AC50	activity, negative = inhibition
O=C1c2cc([N+](=O)[O-])ccc2-c2ccc3c4ccc5c6c(ccc(c7ccc1c2c73)c64)C(=O)c1cc([N+](=O)[O-])ccc1-5		-6.4% [at 11.4 µM]
CN1CCN(c2ncc3ncc(=O)n(C)c3n2)CC1	inactive	
COc1ccc2c(c1OC)CN1CCc3cc4c(cc3[C@H]1C2)OCO4	63.1 nM (active)	
O=C(O)c1ccccc1Nc1cccc(C(F)(F)F)c1	inactive	
OC1(c2ccc(F)cc2)CCNC1 (stereo not drawn)	inactive	
COc1cc2c(cc1O)[C@H]1Cc3ccc(OC)c(O)c3CN1CC2	31.6 nM (active)	
CN(C)Cc1c[nH]c2ccccc12	158 nM (active)	
CN1CC[C@@]2(CCCN(C(=O)c3ccncc3)C2)C1	inactive	
CNC[C@H](O)c1ccc(O)c(OC)c1		-1.02% [at 25.6 µM]
c1ccc(CN2CCC3(CCc4ccccc43)CC2)cc1	6.31 nM (active)	
O=S1(=O)N(CCN2CC=C(c3c[nH]c4cc(F)ccc34)CC2)c2cccc3c2N1CCC3	200 nM (active)	
O=c1cccc2n1CC1CNC[C@H]2C1	inactive	
O=C(c1cc2cc3ccc(Cl)cc3nc2o1)N1CCC2(CC1)OCCO2	inactive	
CN1CCC(c2c[nH]c3ccc(O)cc23)CC1	inactive	
CC[C@H](C(=O)[C@H](C)[C@H](O)[C@H](C)CCc1ccc(C)c(O)c1C(=O)O)[C@H]1O[C@](CC)([C@@H]2CC[C@@](O)(CC)[C@H](C)O2)C[C@H]1C		1.12% [at 25.6 µM]
CC[C@@]1(O)C(=O)OCc2c1cc1n(c2=O)Cc2cc3ccccc3nc2-1	inactive	
Cc1cc(C)nc(NC2=NCCS2)n1	inactive	
CN1C[C@@H](CS(=O)(=O)N(C)C)C[C@H]2c3cccc4c3c(cn4C)C[C@@H]21	3980 nM (active)	
C[C@@]12CC[C@H](O)C[C@@H]1CC[C@H]1[C@@H]2C[C@@H](O)[C@]2(C)[C@@H](C3=CC(=O)OC3)CC[C@]12O	inactive	
C[C@]12CC[C@H](O)C[C@@H]1CC[C@H]1[C@H]2CC[C@]2(C)C(=O)CC[C@@H]12	inactive	
Cc1ccc(S(=O)ON2CCC(C(=O)O)(c3ccccc3)CC2)cc1 (stereo not drawn)		20.9% [at 11.4 µM]
NCCCNCCSP(=O)(O)O	inactive	
NC[C@H](O)c1ccc(O)cc1	inactive	
